Data as given in the supplement of paper PMC10849652.
Of roughly 7,900 targets only a part is listed; those with a hit were picked by preference. About 0.6% of all pairs of compound and target were hits. A number with no mark means an inactive call.

How the values were obtained:
Assay in all cases: log2 fold change, soluble protein after heating vs DMSO (PISA); higher = thermal stabilisation; K562 cells, 10 uM, 30 min; active = over 0.2 and 3.5 SD of the protein, either way, in both replicates (recomputed)
[1] = compound: CC1=C(C=C(C=C1)NC(=O)C2=CC(=CC=C2)C(C)(C)C#N)NC3=CC4=C(C=C3)N=CN(C4=O)C
Procedure, shortened: (§1)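 K562 cells at 2×10^6 cells/mL were exposed to 10 μM compound for 30 min, then aliquots were heated for 3 min across 48°C-58°C, pooled, and extracted in PBS containing 0.5% NP-40 at 4°C. The supernatant after 21,000xg for 90 min was taken as soluble protein and measured by TMTpro 16plex LC-MS/MS with channel sums equalised. Thermal stability is reported relative to control samples, with values from duplicates. Fold changes are given on a log2 scale.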

[2] = compound: CC1=C(C=C(C=C1)NC(=O)C2=CC(=CC=C2)N(C)C)NC(=O)C3=CC=C(C=C3)O
Procedure, shortened: as §1

[3] = compound: CC1=CC=C(C=C1)SC2=C3C=C(SC3=CN=C2)C(=O)N
Procedure, shortened: as §1

[4] = compound: CC1=NC(=CC=C1)C2=C(N=C(N2)C(C)(C)C)C3=CC4=NC=CN=C4C=C3
Procedure, shortened: as §1

[5] = compound: CCCCN(Cc1ccc(C(=O)NO)cc1)C(=O)Nc1ccccc1 [Nexturastat A]
Procedure, shortened: as §1

[6] = compound: CCCS(=O)(=O)Nc1ccc(F)c(C(=O)c2c[nH]c3ncc(-c4ccc(Cl)cc4)cc23)c1F [vemurafenib]
Procedure, shortened: as §1

[7] = compound: CCCS(=O)(=O)Nc1ccc(F)c(C(=O)c2c[nH]c3ncc(Cl)cc23)c1F
Procedure, shortened: as §1

[8] = compound: CCCc1cc(C)[nH]c(=O)c1CNC(=O)c1cc(-c2ccnc(N3CCN(C)CC3)c2)cc2c1cnn2C(C)C
Procedure, shortened: as §1

[9] = compound: CCN(CC)Cc1ccc2cc(COC(=O)Nc3ccc(C(=O)NO)cc3)ccc2c1 [givinostat]
Procedure, shortened: as §1

[10] = compound: CCN(CCCOc1ccc2c(Nc3cc(CC(=O)Nc4cccc(F)c4)[nH]n3)ncnc2c1)CCOP(=O)(O)O [barasertib]
Procedure, shortened: as §1

[11] = compound: CC[C@@H]1C(=O)N(C)c2cnc(Nc3ccc(C(=O)NC4CCN(C)CC4)cc3OC)nc2N1C1CCCC1
Procedure, shortened: as §1

[12] = compound: CC[C@@H]1C(=O)N(C)c2cnc(Nc3ccc(C(=O)N[C@H]4CC[C@H](N5CCN(CC6CC6)CC5)CC4)cc3OC)nc2N1C(C)C [volasertib]
Procedure, shortened: as §1

[13] = compound: CC[C@H](C)N1C=C(C2=C(C=C(C=C21)C3=CN=C(C=C3)N4CCNCC4)C(=O)NCC5=C(C=C(NC5=O)C)C)C
Procedure, shortened: as §1

[14] = compound: CC[C@H](C)[C@@H](C(=O)N[C@@H]([C@@H](C)O)C(=O)N[C@@H](CC(C)C)C(=O)[C@]1(CO1)C)NC(=O)[C@H]([C@@H](C)CC)N(C)C(=O)C [epoxomicin]
Procedure, shortened: as §1

[15] = compound: CCn1c(C(=O)N(C2CC2)C2CC2)cc2c3c(ncn3C)c(Nc3cc(C)n(C)n3)nc21
Procedure, shortened: as §1

[16] = compound: CCn1cc(-c2ccnc3[nH]c(-c4cccc(CN(C)C)c4)cc23)c(-c2ccc(NC(=O)N(C)C)cc2)n1
Procedure, shortened: as §1

[17] = compound: CN(C)CC(=O)Nc1ccc2[nH]c(=O)c3ccccc3c2c1
Procedure, shortened: as §1

[18] = compound: CN(CCOC1=CC=C(C=C1)C[C@H]2C(=O)NC(=O)S2)C3=CC=CC=N3 (racemic) [rosiglitazone]
Procedure, shortened: as §1

[19] = compound: CN1C2=C(C3=C1C(=O)N(N=C3)CC4=CC(=CC=C4)N)SC(=C2)S(=O)C
Procedure, shortened: as §1

[20] = compound: CN1CCC(CNc2ccc3ncc(-c4cccc(OC(F)(F)F)c4)n3n2)CC1
Procedure, shortened: as §1

Chain of UniProt Q9Y5L4 (Q9Y5L4 whole entry, looked up): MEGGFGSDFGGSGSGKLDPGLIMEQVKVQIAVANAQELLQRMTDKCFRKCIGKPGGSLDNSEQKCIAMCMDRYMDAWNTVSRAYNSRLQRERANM
Chain of UniProt Q9P2R7 (Q9P2R7 whole entry, looked up): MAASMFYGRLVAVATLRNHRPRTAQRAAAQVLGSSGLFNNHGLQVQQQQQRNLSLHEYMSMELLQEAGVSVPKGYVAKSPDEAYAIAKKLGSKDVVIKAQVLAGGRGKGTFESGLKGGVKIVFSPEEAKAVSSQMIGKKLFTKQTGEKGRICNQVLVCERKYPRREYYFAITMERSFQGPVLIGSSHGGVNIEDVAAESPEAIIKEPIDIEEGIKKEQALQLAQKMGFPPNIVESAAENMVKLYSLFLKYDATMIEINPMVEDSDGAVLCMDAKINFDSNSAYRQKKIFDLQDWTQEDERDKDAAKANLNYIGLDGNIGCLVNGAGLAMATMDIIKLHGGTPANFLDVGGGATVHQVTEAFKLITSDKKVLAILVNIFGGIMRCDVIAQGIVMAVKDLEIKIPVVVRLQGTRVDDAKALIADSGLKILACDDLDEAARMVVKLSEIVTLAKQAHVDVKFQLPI
Chain of UniProt Q6YHU6 (Q6YHU6 whole entry, looked up): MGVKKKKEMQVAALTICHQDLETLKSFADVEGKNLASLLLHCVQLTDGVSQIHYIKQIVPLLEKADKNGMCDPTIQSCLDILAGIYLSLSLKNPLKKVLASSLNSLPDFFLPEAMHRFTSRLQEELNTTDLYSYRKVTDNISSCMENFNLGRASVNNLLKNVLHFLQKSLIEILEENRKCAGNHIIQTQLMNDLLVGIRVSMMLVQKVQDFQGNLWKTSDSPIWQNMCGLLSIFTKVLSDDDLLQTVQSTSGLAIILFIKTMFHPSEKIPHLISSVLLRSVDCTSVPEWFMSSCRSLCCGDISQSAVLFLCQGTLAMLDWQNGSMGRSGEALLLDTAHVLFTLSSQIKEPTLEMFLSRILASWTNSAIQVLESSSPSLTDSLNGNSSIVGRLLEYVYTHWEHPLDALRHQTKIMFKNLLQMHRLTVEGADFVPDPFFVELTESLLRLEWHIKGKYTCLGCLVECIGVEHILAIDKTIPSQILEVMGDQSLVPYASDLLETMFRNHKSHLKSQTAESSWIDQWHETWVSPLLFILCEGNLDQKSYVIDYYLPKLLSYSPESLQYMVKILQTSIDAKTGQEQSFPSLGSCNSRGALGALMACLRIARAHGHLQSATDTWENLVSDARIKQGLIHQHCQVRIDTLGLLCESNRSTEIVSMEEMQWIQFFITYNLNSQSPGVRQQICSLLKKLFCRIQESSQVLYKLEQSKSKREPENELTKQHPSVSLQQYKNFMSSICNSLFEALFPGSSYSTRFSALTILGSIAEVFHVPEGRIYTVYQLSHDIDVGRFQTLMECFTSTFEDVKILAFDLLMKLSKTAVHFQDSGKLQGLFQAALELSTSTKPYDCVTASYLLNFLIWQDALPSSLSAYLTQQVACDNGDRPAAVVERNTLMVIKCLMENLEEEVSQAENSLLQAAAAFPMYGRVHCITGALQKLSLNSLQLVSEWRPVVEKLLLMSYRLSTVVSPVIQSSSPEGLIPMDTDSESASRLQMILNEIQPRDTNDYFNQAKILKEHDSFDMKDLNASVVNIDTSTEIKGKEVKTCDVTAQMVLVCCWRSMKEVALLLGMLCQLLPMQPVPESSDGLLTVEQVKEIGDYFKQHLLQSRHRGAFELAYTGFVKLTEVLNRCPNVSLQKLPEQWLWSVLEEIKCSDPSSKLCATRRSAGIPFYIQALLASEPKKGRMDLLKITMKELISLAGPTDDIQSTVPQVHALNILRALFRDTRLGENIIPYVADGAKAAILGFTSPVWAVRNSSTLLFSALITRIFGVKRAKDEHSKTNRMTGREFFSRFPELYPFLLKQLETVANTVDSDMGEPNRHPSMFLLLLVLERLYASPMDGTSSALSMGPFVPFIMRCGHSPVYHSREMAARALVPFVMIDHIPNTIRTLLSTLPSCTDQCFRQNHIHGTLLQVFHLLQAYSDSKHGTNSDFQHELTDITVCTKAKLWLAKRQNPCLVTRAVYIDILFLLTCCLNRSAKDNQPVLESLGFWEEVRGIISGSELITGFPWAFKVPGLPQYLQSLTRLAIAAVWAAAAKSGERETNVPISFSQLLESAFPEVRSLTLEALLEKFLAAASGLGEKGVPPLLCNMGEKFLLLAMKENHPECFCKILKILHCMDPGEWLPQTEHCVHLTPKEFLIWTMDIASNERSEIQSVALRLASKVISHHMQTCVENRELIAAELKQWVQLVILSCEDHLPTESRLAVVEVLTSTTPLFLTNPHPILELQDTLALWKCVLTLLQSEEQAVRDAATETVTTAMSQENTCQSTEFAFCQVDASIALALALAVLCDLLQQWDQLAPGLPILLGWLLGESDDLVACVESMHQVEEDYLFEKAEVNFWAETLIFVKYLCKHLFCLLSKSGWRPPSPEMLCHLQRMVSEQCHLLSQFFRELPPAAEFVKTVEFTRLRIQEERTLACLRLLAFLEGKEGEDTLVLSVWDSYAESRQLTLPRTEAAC
Chain of UniProt Q8WUH2 (Q8WUH2 whole entry, looked up): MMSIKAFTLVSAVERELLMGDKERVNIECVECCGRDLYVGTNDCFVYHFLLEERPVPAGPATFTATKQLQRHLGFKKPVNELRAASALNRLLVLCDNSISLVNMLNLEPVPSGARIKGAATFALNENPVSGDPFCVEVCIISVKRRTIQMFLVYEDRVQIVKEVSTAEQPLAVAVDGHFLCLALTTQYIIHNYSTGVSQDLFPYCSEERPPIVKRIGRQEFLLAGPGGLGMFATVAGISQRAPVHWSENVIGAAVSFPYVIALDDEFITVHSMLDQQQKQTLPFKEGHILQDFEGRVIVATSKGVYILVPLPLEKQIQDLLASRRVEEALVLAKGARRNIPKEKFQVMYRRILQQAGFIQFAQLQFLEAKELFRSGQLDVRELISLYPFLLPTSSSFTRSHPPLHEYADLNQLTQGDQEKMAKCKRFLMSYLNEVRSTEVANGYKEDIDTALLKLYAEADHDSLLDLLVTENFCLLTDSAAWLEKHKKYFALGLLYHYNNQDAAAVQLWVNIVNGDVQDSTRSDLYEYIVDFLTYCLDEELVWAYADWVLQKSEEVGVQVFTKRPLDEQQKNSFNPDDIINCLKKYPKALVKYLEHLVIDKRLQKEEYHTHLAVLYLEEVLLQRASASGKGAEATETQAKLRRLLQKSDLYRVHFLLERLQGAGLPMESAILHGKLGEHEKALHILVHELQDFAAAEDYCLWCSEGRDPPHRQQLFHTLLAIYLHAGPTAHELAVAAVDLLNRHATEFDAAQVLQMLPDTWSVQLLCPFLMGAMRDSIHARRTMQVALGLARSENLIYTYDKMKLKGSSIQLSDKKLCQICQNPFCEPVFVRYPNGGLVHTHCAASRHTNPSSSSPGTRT
Chain of UniProt Q13428 (Q13428 whole entry, looked up): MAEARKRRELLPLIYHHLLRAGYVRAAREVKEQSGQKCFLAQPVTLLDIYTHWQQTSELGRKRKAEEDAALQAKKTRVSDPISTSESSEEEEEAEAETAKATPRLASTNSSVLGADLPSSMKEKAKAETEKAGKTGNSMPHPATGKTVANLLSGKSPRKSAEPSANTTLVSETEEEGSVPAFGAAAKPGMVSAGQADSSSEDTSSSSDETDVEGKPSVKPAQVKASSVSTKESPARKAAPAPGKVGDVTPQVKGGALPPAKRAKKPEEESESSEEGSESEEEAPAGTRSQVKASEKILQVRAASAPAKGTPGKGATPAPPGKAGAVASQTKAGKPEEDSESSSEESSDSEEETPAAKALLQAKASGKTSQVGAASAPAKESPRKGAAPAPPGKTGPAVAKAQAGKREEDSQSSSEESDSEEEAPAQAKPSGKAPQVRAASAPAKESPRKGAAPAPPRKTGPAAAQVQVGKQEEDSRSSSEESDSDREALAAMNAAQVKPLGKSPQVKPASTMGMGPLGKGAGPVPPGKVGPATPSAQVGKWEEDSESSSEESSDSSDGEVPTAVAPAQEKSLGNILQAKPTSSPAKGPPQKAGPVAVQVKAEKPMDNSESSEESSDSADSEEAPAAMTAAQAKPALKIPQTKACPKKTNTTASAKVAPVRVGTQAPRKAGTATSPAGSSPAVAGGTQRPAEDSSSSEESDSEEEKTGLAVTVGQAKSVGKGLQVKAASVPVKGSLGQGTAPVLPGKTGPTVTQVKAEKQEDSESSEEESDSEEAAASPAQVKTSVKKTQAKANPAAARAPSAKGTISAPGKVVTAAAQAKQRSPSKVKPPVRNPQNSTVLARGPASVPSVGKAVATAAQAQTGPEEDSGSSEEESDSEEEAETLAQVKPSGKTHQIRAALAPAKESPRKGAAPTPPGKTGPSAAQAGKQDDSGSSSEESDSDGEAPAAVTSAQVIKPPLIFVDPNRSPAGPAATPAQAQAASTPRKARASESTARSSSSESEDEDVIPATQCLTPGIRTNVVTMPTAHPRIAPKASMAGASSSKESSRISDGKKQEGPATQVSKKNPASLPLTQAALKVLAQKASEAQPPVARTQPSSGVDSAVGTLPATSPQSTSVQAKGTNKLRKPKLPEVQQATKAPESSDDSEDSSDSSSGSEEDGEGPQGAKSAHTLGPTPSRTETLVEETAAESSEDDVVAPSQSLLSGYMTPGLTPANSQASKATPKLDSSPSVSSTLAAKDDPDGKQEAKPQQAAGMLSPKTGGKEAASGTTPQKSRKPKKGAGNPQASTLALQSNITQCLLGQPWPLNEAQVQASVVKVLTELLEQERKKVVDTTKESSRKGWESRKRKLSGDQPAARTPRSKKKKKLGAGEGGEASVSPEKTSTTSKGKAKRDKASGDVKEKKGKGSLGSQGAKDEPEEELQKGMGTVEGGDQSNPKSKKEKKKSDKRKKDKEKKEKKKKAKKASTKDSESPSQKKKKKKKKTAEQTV
Chain of UniProt P62072 (P62072 whole entry, looked up): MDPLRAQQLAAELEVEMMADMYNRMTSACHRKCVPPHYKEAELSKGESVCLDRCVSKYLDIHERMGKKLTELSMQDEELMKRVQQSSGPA

Target | log2 fold change [1] | log2 fold change [2] | log2 fold change [3] | log2 fold change [4] | log2 fold change [5] | log2 fold change [6] | log2 fold change [7] | log2 fold change [8] | log2 fold change [9] | log2 fold change [10] | log2 fold change [11] | log2 fold change [12] | log2 fold change [13] | log2 fold change [14] | log2 fold change [15] | log2 fold change [16] | log2 fold change [17] | log2 fold change [18] | log2 fold change [19] | log2 fold change [20]
TGFBRAP1 (UniProt Q8WUH2) | -0.058 | -0.001 | 0.138 | 0.061 | 0.107 | -0.055 | -0.003 | 0.038 | 0.092 | 0.01 | -0.098 | -0.253 | 0.128 | 0.048 | -0.038 | -0.059 | 0.11 | 0.097 | 0.195 | 0.011
SMARCA5 (UniProt O60264) | 0.042 | -0.041 | 0.038 | 0.014 | 0.107 | 0.085 | 0.129 | 0.032 | 0.149 | 0.109 | -0.242 | -0.333 | 0.045 | 0.092 | -0.088 | -0.06 | 0.053 | -0.003 | 0.121 | 0.076
SLC9A6 isoform 2 (UniProt Q92581) | -0.035 | 0.024 | -0.002 | -0.012 | -0.061 | 0.024 | 0 | -0.063 | -0.01 | 0.018 | 0.047 | -0.081 | 0.009 | -0.013 | -0.003 | -0.003 | -0.026 | -0.013 | -0.039 | -0.071
SPAST (UniProt Q9UBP0) | -0.032 | -0.05 | 0.049 | 0.029 | -0.047 | 0.068 | 0.021 | 0.062 | 0.074 | 0.045 | -0.128 | -0.242 | 0.107 | 0.021 | -0.077 | 0.035 | 0.079 | 0.048 | -0.046 | -0.043
SUCLA2 (UniProt Q9P2R7) | -0.038 | -0.018 | 0.003 | 0.06 | -0.083 | 0.047 | 0.008 | -0.02 | -0.003 | 0.064 | 0.013 | -0.105 | 0.052 | 0.016 | 0.01 | -0.049 | 0.018 | 0.065 | -0.071 | -0.05
SPAG9 (UniProt O60271) | 0.023 | -0.045 | 0.002 | 0.004 | 0.039 | 0.028 | 0.053 | 0.014 | 0.06 | 0.037 | -0.039 | -0.168 | 0.046 | 0.028 | -0.014 | 0.02 | 0.02 | 0.043 | -0.009 | -0.203
SRI (UniProt P30626) | 0.035 | -0.092 | 0.094 | 0.037 | -0.073 | 0.092 | 0.045 | -0.055 | -0.03 | 0.107 | 0.008 | -0.111 | -0.013 | 0.393 (active) | 0.09 | -0.058 | 0.009 | 0.003 | -0.071 | 0.126
TJP1 (UniProt Q07157) | 0.03 | -0.039 | 0.011 | -0.012 | -0.005 | 0.041 | 0.065 | -0.021 | 0.102 | 0.033 | -0.023 | -0.166 | 0.022 | 0.007 | -0.023 | -0.052 | 0.012 | 0.019 | 0 | -0.071
TIMM13 (UniProt Q9Y5L4) | 0.086 | -0.048 | 0.03 | 0.143 | -0.19 | 0.072 | 0.015 | 0.085 | 0.089 | -0.035 | 0.019 | -0.048 | 0.027 | 0.213 | 0.024 | 0 | -0.032 | 0.029 | -0.094 | 0.237
TCOF1 isoform 4 (UniProt Q13428) | -0.03 | 0.015 | -0.028 | -0.019 | -0.001 | -0.029 | -0.012 | -0.004 | 0.056 | 0.006 | -0.018 | 0.034 | -0.016 | -0.02 | 0.013 | 0.063 | -0.052 | -0.011 | 0.019 | -0.06
STOM (UniProt P27105) | -0.035 | 0.025 | -0.041 | -0.002 | 0.007 | 0.01 | -0.053 | -0.092 | 0.005 | -0.017 | 0.087 | 0.096 | -0.08 | -0.006 | 0.009 | -0.164 | -0.057 | -0.065 | 0.085 | 0.317 (active)
TIMM10 (UniProt P62072) | 0.031 | -0.078 | 0.018 | 0.045 | -0.124 | 0.058 | -0.093 | -0.049 | -0.05 | 0.022 | 0.029 | 0.052 | -0.023 | 0.032 | 0.059 | 0.006 | -0.046 | -0.007 | -0.074 | 0.14
SLC6A6 (UniProt P31641) | 0.017 | 0.014 | 0.011 | 0.028 | -0.062 | 0.066 | -0.01 | -0.176 | 0.014 | -0.018 | -0.011 | 0.01 | 0 | 0.135 | 0.024 | -0.053 | -0.012 | -0.011 | -0.02 | 0.084
THADA (UniProt Q6YHU6) | 0.03 | -0.038 | 0.019 | -0.01 | -0.021 | 0.038 | 0.06 | 0.039 | -0.006 | 0.07 | -0.003 | -0.017 | 0.011 | -0.007 | 0 | 0.057 | 0.051 | 0.076 | -0.019 | -0.146
SUOX (UniProt P51687) | -0.012 | -0.002 | -0.007 | -0.334 (active) | -0.021 | -0.046 | -0.051 | 0.023 | -0.033 | 0.007 | 0.003 | -0.04 | -0.02 | 0.013 | 0.026 | 0 | 0.005 | 0.012 | -0.07 | -0.31 (active)
ST6GAL1 (UniProt P15907) | 0.025 | -0.032 | -0.028 | -0.064 | -0.031 | -0.1 | -0.069 | 0.047 | -0.005 | -0.014 | -0.221 (active) | -0.257 | 0.003 | -0.066 | 0.019 | 0.01 | 0.041 | 0.058 | -0.057 | -0.149
